Among the data in PubChem BioAssay (NCI) are growth values, retold here.

SMILES strings stand for the structures. Compounds without any hit were thinned out: in the full panel of roughly 83,000, 20% have a hit.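 Single-dose data. Exposure time 48 hours. Values below 10 considered active.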 A number with no mark means an inactive call. Active and inactive are the calls of the source.

Test systems include SR leukemia; RPMI-8226 leukemia; OVCAR-8 ovarian; OVCAR-5 ovarian; OVCAR-4 ovarian; SK-OV-3 ovarian; IGROV1 ovarian; OVCAR-3 ovarian; HS 578T breast; NCI/ADR-RES ovarian.
Holding throughout (experiment): NCI-60 one-dose screen, 48 h (100 = growth as untreated, 0 = no growth, -100 = all killed)
Holding throughout (details): 10 µM unless noted

Turning to `O=C1N[C@H]2[C@H](CS[C@H]2CCCCC(=O)N(CCP(c2ccccc2)c2ccccc2)CCP(c2ccccc2)c2ccccc2)N1`, the growth is 102% in the assay on SR leukemia; 57% in the assay on RPMI-8226 leukemia; 95.1% in the assay on OVCAR-8 ovarian; 95.2% in the assay on OVCAR-5 ovarian; 87.9% in the assay on OVCAR-4 ovarian; 111% in the assay on SK-OV-3 ovarian. The growth in the assay with IGROV1 ovarian is -47.4% (active); in the assay on OVCAR-3 ovarian, 0.222% (active); with HS 578T breast it was 84.4%; in the assay on NCI/ADR-RES ovarian, 101%.

As for `COC(=O)c1nc(=S)[nH]c(C(=O)OC)c1C(=O)c1ccc2ccccc2c1`, the growth in the assay with SR leukemia is 93.5%; in the assay with RPMI-8226 leukemia, 103%; with OVCAR-8 ovarian it was 107%; in the assay with OVCAR-5 ovarian, 101%; with OVCAR-4 ovarian it was 96.9%; in the assay with SK-OV-3 ovarian, 101%. Also, the growth in the assay on IGROV1 ovarian is 98.5%; with HS 578T breast, 103%; in the assay with NCI/ADR-RES ovarian, 106%.

Turning to `CCOC(=O)/C(=C\c1ccc(-c2ccccc2)cc1)C(C)=O`, the growth with SR leukemia is 95.9%; in the assay with RPMI-8226 leukemia, 105%; with OVCAR-8 ovarian, 113%; in the assay with OVCAR-5 ovarian it was 96.7%; with SK-OV-3 ovarian, 116%; in the assay with IGROV1 ovarian, 101%. Moreover, the values for the growth with OVCAR-3 ovarian, in the assay with HS 578T breast and in the assay with NCI/ADR-RES ovarian were 98.2%, 103% and 103%, respectively.

As to `CC1OC(OC2C(OC3CCC4(C)C(CCC5(C)C4CC=C4C6CC(C)(C)CCC6(CO)C(O)CC45C)C3(C)C)OC(C(=O)O)C(OC3OC(COC4OC(CO)C(O)C(O)C4O)C(O)C(O)C3O)C2O)C(O)C(O)C1O` (stereo not given), the growth is -44.2% (active) in the assay on SR leukemia; -23.5% (active) with RPMI-8226 leukemia; -51.8% (active) in the assay on OVCAR-8 ovarian; -64% (active) in the assay on OVCAR-5 ovarian; -84.3% (active) in the assay with OVCAR-4 ovarian; -83.4% (active) in the assay on SK-OV-3 ovarian. Moreover, the figures for the growth in the assay on IGROV1 ovarian, in the assay on HS 578T breast and in the assay with NCI/ADR-RES ovarian were -81.6% (active), -35.2% (active) and -68% (active), respectively.

As to `O=Nc1ccccc1N=O`, the growth is 63.8% with SR leukemia; 86.7% in the assay on RPMI-8226 leukemia; 89.4% with OVCAR-8 ovarian; 105% with OVCAR-5 ovarian; 116% in the assay with SK-OV-3 ovarian; 91.1% in the assay on IGROV1 ovarian. The growth is 118% with OVCAR-3 ovarian, 84.2% in the assay on HS 578T breast and 81.2% in the assay with NCI/ADR-RES ovarian.

As to `Cc1ccnc(NC(c2ccccc2)c2ccc3cccnc3c2O)c1` (stereo not given), the growth is 10% with SR leukemia; 51.5% in the assay with RPMI-8226 leukemia; 28.1% with OVCAR-8 ovarian; 69.9% in the assay with OVCAR-5 ovarian; 20.6% with OVCAR-4 ovarian; 57.5% in the assay on SK-OV-3 ovarian. The growth in the assay on IGROV1 ovarian is 36.5%; in the assay on HS 578T breast, 66.9%; in the assay with NCI/ADR-RES ovarian, 22.4%.

Turning to `Cc1ccc2nc(C[n+]3ccc4ccccc4c3)ccc2c1`, the growth in the assay with SR leukemia is 62.8%; in the assay on RPMI-8226 leukemia it was 30.5%; with OVCAR-8 ovarian it was 57.8%; with OVCAR-5 ovarian, 79.7%; with OVCAR-4 ovarian, 43.8%; in the assay with SK-OV-3 ovarian, 70%. In addition, the growth with IGROV1 ovarian is 59.7%; with HS 578T breast, 90.8%; in the assay on NCI/ADR-RES ovarian, 104%.

For the molecule `CC(C)c1ccc2nc3ccc(C(=O)NCCN4CCN(c5ccccc5)CC4)cn3c(=O)c2c1`, the growth in the assay with SR leukemia is 51.7%; in the assay with RPMI-8226 leukemia, 20.5%; in the assay with OVCAR-8 ovarian it was 46.8%; in the assay with OVCAR-5 ovarian, 91.1%; with OVCAR-4 ovarian it was 63.9%; in the assay on SK-OV-3 ovarian it was 93.4%. Moreover, the growth in the assay on IGROV1 ovarian was 78.7%; in the assay with OVCAR-3 ovarian, 77.5%; in the assay on HS 578T breast, 59.2%; in the assay on NCI/ADR-RES ovarian it was 32.2%.

Consider `C=CCOc1ccc(N=NC(C#N)C#N)cc1`, for which the growth in the assay on SR leukemia was 8.51% (active); with RPMI-8226 leukemia, 2.95% (active); in the assay with OVCAR-8 ovarian, 86.9%; in the assay on OVCAR-5 ovarian, 93.8%; in the assay with OVCAR-4 ovarian it was 31.6%; with SK-OV-3 ovarian, 52.7%. For the same molecule, the growth in the assay with IGROV1 ovarian is 53.3%; in the assay on HS 578T breast, 88.6%; with NCI/ADR-RES ovarian, 103%.

As to `Cc1cc(C(C)(CC(C)C)c2ccc(O)c(C)c2)ccc1O`, the growth in the assay with SR leukemia is 94.6%; with RPMI-8226 leukemia it was 86.3%; in the assay on OVCAR-8 ovarian it was 91.2%; in the assay with OVCAR-5 ovarian, 113%; with SK-OV-3 ovarian it was 97%; in the assay with IGROV1 ovarian, 103%. The growth in the assay with OVCAR-3 ovarian is 106%; in the assay on HS 578T breast, 129%; with NCI/ADR-RES ovarian, 105%.

As for `CCN(CC)CCOc1ccc(-c2nc3cc(Cl)ccc3s2)cc1`, the growth in the assay on SR leukemia was -69.6% (active); with RPMI-8226 leukemia it was -12.2% (active); in the assay on OVCAR-8 ovarian it was 40.9%; with OVCAR-5 ovarian, -0.127% (active); in the assay on OVCAR-4 ovarian, 58.5%; in the assay on SK-OV-3 ovarian, 59.9%. Besides, the growth is -27.3% (active) in the assay on IGROV1 ovarian, -29.2% (active) in the assay with HS 578T breast and -26.1% (active) in the assay on NCI/ADR-RES ovarian.

In the case of `COc1ccc2nc3cc(Cl)ccc3c(NCCNc3c4ccc(Cl)cc4nc4ccc(OC)cc34)c2c1`, the growth was -29.8% (active) in the assay on SR leukemia; -34.5% (active) in the assay with RPMI-8226 leukemia; -65.4% (active) with OVCAR-8 ovarian; -90.1% (active) in the assay on OVCAR-5 ovarian; -43.6% (active) with OVCAR-4 ovarian; -95.6% (active) in the assay on SK-OV-3 ovarian. In addition, the growth in the assay with IGROV1 ovarian was -78.9% (active); with OVCAR-3 ovarian, -92.5% (active); with HS 578T breast, -34.9% (active); with NCI/ADR-RES ovarian it was -53.5% (active).

As to `CNC(=O)N/N=C/c1ccc([N+](=O)[O-])o1`, the growth in the assay on SR leukemia is 82.8%; in the assay with RPMI-8226 leukemia, 83.6%; in the assay on OVCAR-8 ovarian it was 96.5%; with OVCAR-5 ovarian it was 110%; with OVCAR-4 ovarian, 108%; in the assay on SK-OV-3 ovarian it was 109%. Also, the growth in the assay with IGROV1 ovarian was 98.1%; in the assay with HS 578T breast it was 98.1%; in the assay on NCI/ADR-RES ovarian it was 108%.
